Screens deposited in PubChem by several laboratories.
This is a sample that favours compounds with a hit; in the whole collection about 4.6% have one here.
Peg3 promoter: Peg3 promoter-driven luciferase inhibitors, primary screen, cell-based, HeLa, luciferase luminescence. HeLa PEG-Prom luciferase reporter, overnight. inhibition, % at 20 µM. hit rate 1.7% among 360,000. AID 588405, 2011;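 active = inhibition of at least 50% at 20 µM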
ABHD5 PLIN5 PPI: ABHD5-PLIN5 interaction inhibitors, primary screen, cell lysate, split luciferase complementation, luminescence | Split G. princeps luciferase complementation, 4 h | inhibition, % at 4 µM | hit rate 0.78% among 360,000;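 active = inhibition above the mean inhibition across every tested compound plus 3 SD, cut at about 22% in these data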;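 also: 0% = DMSO only wells and the 100% control is not disclosed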
HIF-2a inh: HIF-2a reporter inhibitors, primary screen, luminescence, 786-0 RCC cells; 786-0 RCC cells HIF-2a reporter, luciferase luminescence, overnight; AID 624352, 2012; inhibition, % at 18.8 µM; hit rate 0.72% among 360,000;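 active = inhibition of the luminescence signal of 40% or more relative to plate controls, in a single-dose primary screen at 18.75 µM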
CF NFkB inh: inhibitors of PAF-induced NF-kB signaling, primary screen, cell-based, GFP fluorescence, uHTS. KKLEB NF-kB-GFP reporter, GFP fluorescence overnight. hit rate 0.86% among 360,000. inhibition, % at 5 µM;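 active = at least 50% inhibition at 5 µM, scaled per plate between neutral and stimulator controls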;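 also: PAF is a Pseudomonas aeruginosa culture filtrate used as stimulus; plate controls were PAF-stimulated DMSO wells for no effect and unstimulated DMSO wells for full effect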
Mdm2-MdmX inh: inhibitors of human Mdm2-MdmX association, primary screen, cell-based, luminescence, split luciferase, SaOS-2, uHTS | Protein Mdm4 (Homo sapiens) + E3 ubiquitin-protein ligase Mdm2 (Homo sapiens), … | SaOS-2 split-luciferase Mdm2/MdmX complementation | inhibition, % at 8 µM | hit rate 3% among 330,000 | AID 485346, 2010;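 active = inhibition of at least 50% at 8 µM in the primary screen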
Target sequence (O15151 whole entry, looked up): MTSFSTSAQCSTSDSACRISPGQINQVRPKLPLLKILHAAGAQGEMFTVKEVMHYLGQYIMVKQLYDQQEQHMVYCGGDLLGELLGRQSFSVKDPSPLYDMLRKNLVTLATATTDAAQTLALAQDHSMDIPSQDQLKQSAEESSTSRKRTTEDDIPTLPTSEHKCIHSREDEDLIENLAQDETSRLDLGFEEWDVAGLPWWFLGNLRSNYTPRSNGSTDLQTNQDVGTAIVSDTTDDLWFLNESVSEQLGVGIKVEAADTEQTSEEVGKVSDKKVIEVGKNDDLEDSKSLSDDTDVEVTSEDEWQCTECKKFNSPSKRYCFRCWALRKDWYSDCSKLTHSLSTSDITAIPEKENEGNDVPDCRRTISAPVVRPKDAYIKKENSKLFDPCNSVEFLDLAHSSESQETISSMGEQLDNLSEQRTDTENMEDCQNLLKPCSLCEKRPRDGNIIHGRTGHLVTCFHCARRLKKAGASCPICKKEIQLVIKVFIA
Target sequence (Q00987 whole entry, looked up): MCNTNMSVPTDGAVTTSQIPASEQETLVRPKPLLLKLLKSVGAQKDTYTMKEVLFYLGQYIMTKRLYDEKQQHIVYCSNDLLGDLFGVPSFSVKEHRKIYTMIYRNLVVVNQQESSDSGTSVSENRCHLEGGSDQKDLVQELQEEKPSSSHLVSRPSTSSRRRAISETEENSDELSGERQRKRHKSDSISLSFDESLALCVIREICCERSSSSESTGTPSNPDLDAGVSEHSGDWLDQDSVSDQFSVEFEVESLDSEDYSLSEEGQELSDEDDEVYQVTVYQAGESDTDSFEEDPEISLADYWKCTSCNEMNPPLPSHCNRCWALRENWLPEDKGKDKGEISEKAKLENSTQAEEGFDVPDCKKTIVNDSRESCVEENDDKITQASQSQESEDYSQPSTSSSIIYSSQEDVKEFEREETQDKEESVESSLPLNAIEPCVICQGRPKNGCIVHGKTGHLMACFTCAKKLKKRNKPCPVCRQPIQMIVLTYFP
KKLEB cytotox: cytotoxicity in KKLEB CF airway cells, primary screen, cytotoxicity control for CF NF-kB inhibitor project, cell-based, uHTS, fluorescence assay plates | hit rate 0.36% among 360,000 | AID 602141, 2011 | activity change (cytotoxicity), % at 5 µM | KKLEB CF airway cells viability, ATPlite luminescence, overnight; stronger effect = lower value; cells stimulated with P. aeruginosa culture filtrate;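 active = corrected activity change at or below -50% at 5 µM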
Mdm2-MdmX conf: Mdm2-MdmX complex disruptors, retested hits, confirmation, luminescence, single concentration; hit rate 55% among 10,000; AID 489028, 2010; inhibition, % at 8 µM; Mdm2-MdmX binding, luminescent assay; shares compounds with Mdm2-MdmX inh; in the data active = inhibition above about 40%
Full FLuc ctr: full-length luciferase signal inhibition, confirmation, counter-screen for Mdm2/MdmX interaction inhibitor project, cell-based, single concentration, SaOS-2; inhibition, % at 8 µM; SaOS-2 full-length luciferase counterscreen, luminescence; hit rate 77% among 6,200; shares compounds with Mdm2-MdmX inh;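 active = mean inhibition at 8 µM reaching about 37%, which flags the compound as non-specific, limit read from the data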;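 also: p53-null SaOS-2 cells with luciferase driven by a doxycycline-inducible promoter; compound on cells about two nights before reading with doxycycline added after day one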
An asterisk follows results filed as active.

O=C(Nc1ccc(CN2CCS(=O)(=O)CC2)cc1)c1ccc(C(F)(F)F)cc1 was read as Peg3 promoter -20, ABHD5 PLIN5 PPI 1, HIF-2a inh -5, CF NFkB inh -12, Mdm2-MdmX inh 51*, KKLEB cytotox -5 and Mdm2-MdmX conf 8.
O=C(COc1ccc2ccccc2c1Br)N1CCCCC1 was read as Peg3 promoter -272, ABHD5 PLIN5 PPI -7, HIF-2a inh -227, CF NFkB inh -5, Mdm2-MdmX inh -41 and KKLEB cytotox -8.
CCOc1ccc2[nH]c3ncccc3c(=O)c2c1 was read as Peg3 promoter -28, ABHD5 PLIN5 PPI -4, HIF-2a inh -84, CF NFkB inh -36, Mdm2-MdmX inh 28 and KKLEB cytotox 25.
COC(=O)c1ccc2c(=O)n(CCCCCC(=O)N3CCN(c4ccc(F)cc4)CC3)c(=O)[nH]c2c1 was read as Peg3 promoter 90*, ABHD5 PLIN5 PPI 0, HIF-2a inh 10, CF NFkB inh -6, Mdm2-MdmX inh 67*, KKLEB cytotox -15 and Mdm2-MdmX conf 35.
`COc1cccc(-n2nnnc2S(C)(=O)=O)c1` gave Peg3 promoter 103*, ABHD5 PLIN5 PPI 68*, HIF-2a inh 87*, CF NFkB inh 94*, Mdm2-MdmX inh 79*, KKLEB cytotox -32, Mdm2-MdmX conf 100* and Full FLuc ctr 4.
For N#CCSc1nnc(-c2sc3ccccc3c2Cl)o1 the results were Peg3 promoter -6, ABHD5 PLIN5 PPI 2, HIF-2a inh -33, CF NFkB inh 8, Mdm2-MdmX inh 6 and KKLEB cytotox -20.
Screening O=c1[nH]c(N/N=C/c2cc3c(cc2[N+](=O)[O-])OCO3)nc2ccccc12 returned Peg3 promoter 22, ABHD5 PLIN5 PPI 1, HIF-2a inh -78, CF NFkB inh 14, Mdm2-MdmX inh 64*, KKLEB cytotox -6 and Mdm2-MdmX conf 6.
For Cc1nn(Cc2ccc(Cl)cc2Cl)c(Cl)c1/C=N/NC(=O)CNc1cccc(C(F)(F)F)c1 the results were Mdm2-MdmX inh 84* and Mdm2-MdmX conf -1.
`CCn1c(NC(=O)/C=C/c2ccc(F)cc2)nc2ccccc21` gave Peg3 promoter -41, ABHD5 PLIN5 PPI 4, HIF-2a inh -52, CF NFkB inh -9, Mdm2-MdmX inh 42 and KKLEB cytotox 6.
For O=C(NC(NC(=S)Nc1cccc(Cl)c1)C(Cl)(Cl)Cl)OCc1ccccc1 (configuration not stated) the results were Peg3 promoter 53*, ABHD5 PLIN5 PPI -16, HIF-2a inh -14, CF NFkB inh 44, Mdm2-MdmX inh 92*, KKLEB cytotox -19, Mdm2-MdmX conf 55* and Full FLuc ctr 53*.
Screening COCCCNC(=O)Cn1cnc2c(NCc3ccccc3)ncnc21 returned Peg3 promoter 6, ABHD5 PLIN5 PPI 2, HIF-2a inh 2, CF NFkB inh 4, Mdm2-MdmX inh 31 and KKLEB cytotox -4.
For CCOC(=O)c1cn[nH]c1NC(=S)Nc1ccc(OC)cc1 the results were Peg3 promoter -213, ABHD5 PLIN5 PPI -2, HIF-2a inh -128, CF NFkB inh 31, Mdm2-MdmX inh 46 and KKLEB cytotox -20.
For Cc1cccc(C(=O)NCCCNC(=O)c2cccnc2)c1 the results were Peg3 promoter 15, ABHD5 PLIN5 PPI 5, HIF-2a inh 2, CF NFkB inh 2, Mdm2-MdmX inh 6 and KKLEB cytotox 5.
`O=C(CN1c2ccccc2Sc2ccccc21)NNC(=S)Nc1ccc(Cl)cc1Cl` gave Peg3 promoter 50*, ABHD5 PLIN5 PPI -6, HIF-2a inh 0, CF NFkB inh 26, Mdm2-MdmX inh 66*, KKLEB cytotox -17 and Mdm2-MdmX conf 6.
Screening CCc1ccc(/C=N/NC(=O)c2cc(C3CC3)nc3ccc(Br)cc23)s1 returned Peg3 promoter 25, ABHD5 PLIN5 PPI -9, HIF-2a inh 13, CF NFkB inh 14, Mdm2-MdmX inh 63*, KKLEB cytotox -6, Mdm2-MdmX conf 55* and Full FLuc ctr 54*.
CC(=O)OCC(=O)[C@@]12OC(C)(C)O[C@@H]1C[C@H]1[C@@H]3C[C@H](F)C4=CC(=O)C=C[C@]4(C)[C@@]3(F)[C@@H](O)C[C@@]12C was read as Mdm2-MdmX inh 15.
CSc1ncnc2c1ncn2CCCN1CCN(c2ccccn2)CC1 was read as Peg3 promoter -1, ABHD5 PLIN5 PPI -1, HIF-2a inh 18, CF NFkB inh 4 and KKLEB cytotox -6.
Screening C[C@H]1CN([C@@H](C)CO)C(=O)Cc2cc(NS(C)(=O)=O)ccc2O[C@@H]1CN(C)Cc1ccc(Cl)c(Cl)c1 returned Peg3 promoter 12, ABHD5 PLIN5 PPI 8, HIF-2a inh 6, CF NFkB inh 5, Mdm2-MdmX inh 18 and KKLEB cytotox -14.
Screening CC1(C)Cc2c(c(N3CCOCC3)nc3snc(N)c23)CO1 returned Peg3 promoter 65*, ABHD5 PLIN5 PPI -49, HIF-2a inh 38, CF NFkB inh 32, Mdm2-MdmX inh 83*, KKLEB cytotox -11 and Mdm2-MdmX conf 31.
